Laboratory results reported in PubChem BioAssay (NCATS).
Results filed as inconclusive are left out. A call without a number means that no potency is given here. The source made the active and inactive calls. Calls come from the whole dose curve; as a rule, active = well fitted inhibition curve with a large enough effect; inconclusive = small, poorly fitted or top-dose-only effect; inactive = flat fitted curve, though single readings scatter.

Experiments:
Test in all cases: qHTS profiling for inhibitors of Plasmodium falciparum proliferation (AID 504749); note: nearly all actives have a fitted effect of over 60% in size
Conditions in all cases: P. falciparum in erythrocytes, SYBR Green DNA, 72 h; series mostly up to 28.7 µM
CP237 = system: CP237
Outline: (§1)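 Each compound contacts P. falciparum-infected red blood cells for 72 h at 37 C; lysis buffer (Tris, EDTA, saponin, Triton X, SYBR Green I) is added and fluorescence measured next morning; values normalized to controls.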

CP238 = system: CP238
Outline: as §1

CP247 = system: CP247
Outline: as §1

CP250 = system: CP250
Outline: as §1

CP252 = system: CP252
Outline: as §1

CP256 = system: CP256
Outline: as §1

CP260 = system: CP260
Outline: as §1

CP262 = system: CP262
Outline: as §1

CP265 = system: CP265
Outline: as §1

CP266 = system: CP266
Outline: as §1

CP268 = system: CP268
Outline: as §1

CP269 = system: CP269
Outline: as §1

CP291 = system: CP291
Outline: as §1

CP305 = system: CP305
Outline: as §1

CP315 = system: CP315
Outline: as §1

CP325 = system: CP325
Outline: as §1

CP329 = system: CP329
Outline: as §1

CP286 = system: CP286
Outline: as §1

CP297 = system: CP297
Outline: as §1

CP335 = system: CP335
Outline: as §1
Potency is the fitted concentration of half-maximal effect.

SMILES | Potency (CP237) | Potency (CP238) | Potency (CP247) | Potency (CP250) | Potency (CP252) | Potency (CP256) | Potency (CP260) | Potency (CP262) | Potency (CP265) | Potency (CP266) | Potency (CP268) | Potency (CP269) | Potency (CP291) | Potency (CP305) | Potency (CP315) | Potency (CP325) | Potency (CP329) | Potency (CP286) | Potency (CP297) | Potency (CP335)
O=C(NC1CCN(CCc2c[nH]c3ccccc23)CC1)c1ccccc1 | inactive | inactive | inactive | inactive | inactive | inactive | inactive | inactive | inactive | inactive | inactive | inactive | inactive | inactive | inactive | inactive | inactive |  |  | 
COc1ccc(CN(CCN(C)C)c2ncccn2)cc1 | 7.08 µM (active) | inactive | inactive | inactive | inactive | inactive | inactive | inactive | inactive |  | inactive | inactive | inactive | inactive | inactive | inactive | inactive | inactive | inactive | inactive
CN(Cc1ccc(C(C)(C)C)cc1)Cc1cccc2ccccc12 | inactive | inactive | inactive | inactive | inactive | inactive | inactive | inactive | inactive | inactive | inactive | inactive | inactive | inactive | inactive | inactive | inactive |  | inactive | 
O=C(O)CCC(=O)Nc1ccc(S(=O)(=O)Nc2nccs2)cc1 | inactive | inactive | inactive | inactive | inactive | inactive | inactive | inactive | inactive | inactive | inactive | inactive | inactive | inactive | inactive |  | inactive | inactive | inactive | inactive
CCN(CC)CCNC(=O)c1cc(Br)c(N)cc1OC | inactive | inactive | inactive | inactive | inactive | inactive | inactive | inactive | inactive | inactive | inactive | inactive | inactive | inactive | inactive | inactive | inactive | inactive |  | inactive
CC(C)Cc1ccc(CC(=O)O)cc1 | inactive | inactive | inactive | inactive | inactive | inactive | inactive | inactive | inactive | inactive | inactive | inactive | inactive | inactive |  | inactive | inactive | inactive | inactive | inactive
O=C(c1ccc(F)cc1)C1CCN(CCn2c(=S)[nH]c3ccccc3c2=O)CC1 | 5.01 µM (active) | 7.94 µM (active) | 4.47 µM (active) | 10 µM (active) | 6.31 µM (active) | 8.91 µM (active) | 3.16 µM (active) |  | 7.94 µM (active) | 7.57 µM (active) | 6.01 µM (active) | 6.75 µM (active) | 6.75 µM (active) | 6.75 µM (active) | 15.1 µM (active) | 7.57 µM (active) | 6.75 µM (active) | 3.98 µM (active) | 6.75 µM (active) | 
CCC(C(=O)OCCOCCN(CC)CC)c1ccccc1 (centres undefined) | 11.2 µM (active) | inactive | inactive | inactive | inactive | inactive | inactive | inactive |  | inactive | inactive | inactive | inactive | inactive | inactive | inactive | inactive | inactive | 15.1 µM (active) | 
CCOCCn1c(N2CCCN(C)CC2)nc2ccccc21 | 11.2 µM (active) | inactive | inactive | inactive | inactive | inactive | inactive | inactive |  |  |  | inactive | inactive |  | inactive | inactive | inactive | inactive |  | 
CCOC(=O)c1c(N)sc2c1CCN(Cc1ccccc1)C2 | 7.94 µM (active) | 5.62 µM (active) | 3.98 µM (active) | 5.01 µM (active) | 7.94 µM (active) | 5.01 µM (active) | 6.31 µM (active) |  |  | 12 µM (active) | 7.57 µM (active) | 6.01 µM (active) | 8.49 µM (active) | 6.01 µM (active) | 6.75 µM (active) | 4.78 µM (active) | 4.78 µM (active) | 5.62 µM (active) | 7.57 µM (active) | 4.26 µM (active)
CCCCNc1ccc(C(=O)OCCOCCOCCOCCOCCOCCOCCOCCOCCOC)cc1 | inactive | inactive | inactive | inactive | inactive | inactive | inactive | inactive | inactive | inactive | inactive | inactive | inactive | inactive |  | inactive | inactive | inactive | inactive | inactive
CCOC(=O)Nc1ccc2c(c1)N(C(=O)CCN1CCOCC1)c1ccccc1S2 | inactive | inactive | inactive | inactive | inactive | inactive | inactive | inactive | inactive | inactive | inactive | inactive | inactive | inactive |  | inactive | inactive | inactive | inactive | inactive
Cc1ccc(S(=O)(=O)NC(=O)NC2CCCC2)cc1 | inactive | inactive | inactive | inactive | inactive | inactive | inactive | inactive | inactive |  | inactive | inactive | inactive | inactive | inactive | inactive | inactive | inactive |  | inactive
NC(=O)n1c(O)c(C(=O)c2cccs2)c2cc(Cl)ccc21 | inactive | inactive | inactive | inactive | inactive | inactive | inactive | inactive | inactive | inactive | inactive | inactive | inactive | inactive | inactive | inactive | inactive | inactive | inactive | inactive
CCCCCCCCNC(C)C(O)c1ccc(SC(C)C)cc1 (centres undefined) | 0.794 µM (active) | 0.794 µM (active) | 0.891 µM (active) | 0.891 µM (active) | 0.794 µM (active) | 1 µM (active) | 0.355 µM (active) | 2.13 µM (active) | 1.12 µM (active) | 1.69 µM (active) | 1.51 µM (active) | 1.51 µM (active) | 1.9 µM (active) | 2.69 µM (active) | 3.01 µM (active) | 3.01 µM (active) | 3.01 µM (active) | 1 µM (active) |  | 0.601 µM (active)
